HT1080 IDH1KD tx: qHTS for induction of synthetic lethality in tumor cells producing 2HG: qHTS for the HT-1080-IDH1KD cell line; HT-1080 IDH1 knockdown viability, ATP luminescence, 48 h; Potency, µM (top dose mostly 46.1 µM), inactives show at the top dose activity, negative = toxicity, usual class: cytotoxic; hit rate 2% among 360,000; AID 686971, 2013;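 note: potency is the fitted concentration of half-maximal effect; 0% = DMSO wells and -100% = cell-free medium wells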
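% activity derives from luminescence (CellTiter-Glo), normalised to DMSO and no-cell wells. HT-1080-IDH1KD cells, 750/well, had 48 h compound exposure at 37 °C.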
HT1080NT lethal: qHTS for induction of synthetic lethality in tumor cells producing 2HG: qHTS for the HT-1080-NT fibrosarcoma cell line; HT-1080-NT fibrosarcoma viability, CellTiter-Glo ATP luminescence, 48 h; Potency, µM (doses to about 46.1 µM), without a hit: top-dose activity, negative = less viability, usual class: cytotoxic; hit rate 1.6% among 360,000; AID 686970, 2013;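 note: NT is the 2HG producing partner of a matched IDH1 knockdown line; potency is the fitted concentration of half-maximal effect; 0% = DMSO-treated cells and -100% = media-only wells without cells; nearly all actives have a fitted effect of over 55% in size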
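HT-1080-NT fibrosarcoma cells (2HG-overproducing), 750 cells/well in RPMI with 5% FBS, dosed after 2 h and incubated 48 h at 37C. CellTiter-Glo luminescence normalized to DMSO and no-cell wells; concentration-response curves fitted and classed.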
DT40 TDP1 CPT: qHTS for Inhibitors of human tyrosyl-DNA phosphodiesterase 1 (TDP1): qHTS in cells in presence of CPT; hit rate 12% among 420,000; AID 686979, 2013; Potency, µM (series often up to 46.2 µM), for inactives: at the top dose activity change, negative = growth inhibition, hits mostly inhibitors; chicken DT40 Tdp1-/-;hTDP1 cells + 20 nM CPT, ATP luminescence, 48 h; note: potency is the fitted concentration of half-maximal effect; nearly all actives have a fitted effect of over 55% in size
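Chicken DT40 Tdp1-/- cells complemented with human TDP1, 400 cells/well, exposed to compounds plus 20 nM camptothecin for at least 48 h at 37 C; viability read as ATP content by CellTiter-Glo luminescence.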
TDP1 cell noCPT: qHTS for Inhibitors of human tyrosyl-DNA phosphodiesterase 1 (TDP1): qHTS in cells in absence of CPT; DT40 Tdp1-/- hTDP1 cells, no CPT, ATP luminescence, 48 h; Potency, µM (top dose mostly 46.2 µM), for inactives: top-dose activity change, negative = growth inhibition, most hits filed as inhibitors; hit rate 15% among 420,000; AID 686978, 2013; note: potency is the fitted concentration of half-maximal effect; nearly all actives have a fitted effect of over 55% in size
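Compound effects on proliferation are scored in DT40 Tdp1-/-;hTDP1 cells in the absence of CPT. ATP levels (CellTiter-Glo luminescence) are recorded after a ≥48 hr, 37 °C incubation.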
IL1B secr inh: qHTS for Inhibitors of Inflammasome Signaling: IL-1-beta AlphaLISA Primary Screen; THP-1 LPS/ATP IL-1B secretion, AlphaLISA, 16 h; stronger effect = lower value; activity change, % at 57.5 µM; hit rate 4.7% among 360,000; AID 743279, 2014; in the data active = activity change below about -50%; inconclusive = mostly about -30% to -49%
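Secreted IL-1B measured by AlphaLISA bead assay after 16 h compound exposure of THP-1 cells; compounds (final up to 57.5 uM) added 1 h before LPS (250 ng/mL) and ATP (1.25 mM) stimulation; lower signal means less secretion.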
The depositor's hits bear a star; ? = inconclusive; / = not tested or not shown; ! = a repeat was not active. Compounds with a hit are over-represented: about 19% of the library has one in this group of screens. Unless noted, calls come from the whole dose curve; as a rule, active = well fitted curve in the direction sought with a large enough effect; inconclusive = small, poorly fitted or top-dose-only effect, or another doubt; inactive = no such curve, though single readings can be large; an effect the other way counts as inactive or inconclusive. Unless noted, % is set by controls: 0 for no effect and ±100 for the full control effect.

SMILES	HT1080 IDH1KD tx	HT1080NT lethal	DT40 TDP1 CPT	TDP1 cell noCPT	IL1B secr inh
Cc1ccc(C2C3=C(CC(C)(C)CC3=O)OC3=C2C(=O)CC(C)(C)C3)cc1	22.1%	21.1%	-6.2%	-11.6%	-14.7
CCOC(=O)/C(C#N)=C/c1cn(CCOc2ccc(OC)cc2)c2ccccc12	-2.9%	-6.2%	14.6µM*	?	13.8
O=C1CCSC2(C(=O)N(Cc3ccc(F)cc3)c3ccccc32)N1c1cccc(F)c1 (stereo unspecified)	/	/	5.17µM*	3.66µM*	/
COc1ccc(NC(=O)CN2C(=O)CSC(C)C2=O)cc1 (stereo unspecified)	7.3%	16.2%	?	-25.2%	10.7
CCOc1ccc(NC(=O)CCc2nc3cccnc3n2Cc2ccc(OC)cc2)cc1	/	/	-1.9%	?	/
CC(NC(=O)c1cc(F)ccc1F)c1nnc2n1CCN(Cc1cccs1)CC2 (stereo unspecified)	/	/	1.0%	0.7%	/
COc1ccc(CN2CCN(C(=O)c3c(-c4ccccc4)noc3C)CC2)cc1F	-3.2%	-5.0%	?	23.1µM*	21.4
Cc1ccc(N(CC(=O)Nc2ccc(OC(F)(F)F)cc2)S(=O)(=O)c2c(C)noc2C)cc1	/	/	20.6µM*	18.4µM*	/
Cc1cc(OCCCn2ccnc2)cc(C(C)C)c1	-1.4%	-1.9%	0.3%	-0.1%	33.5
O=C(NCc1ccncc1)/C(=C/c1cccc([N+](=O)[O-])c1)NC(=O)c1ccccc1	11.0%	6.1%	1.1%	-0.5%	-3.6
CCCC(=O)N1CCC1(C)C(=O)Nc1cc(C)ccc1C (stereo unspecified)	0.0%	22.9%	-1.4%	6.7%	20.8
Cc1onc(-c2c(F)cccc2Cl)c1C(=O)OCC(=O)N(C)c1ccccc1	-0.6%	-3.2%	1.3µM*	0.92µM*	31.4
Cc1ccc(Nc2nc(N)c([N+](=O)[O-])c(N3CCCC(C)C3)n2)cc1C (stereo unspecified)	1.4%	18.9%	?	?	-98.0*
COc1ccc(COC[B-](F)(F)F)cc1	0.6%	-3.7%	2.8%	-16.9%	-52.9*
CCOC(=O)C1(Cc2cccc(Cl)c2)CCCN(C(=O)c2c(CC)noc2C)C1 (stereo unspecified)	3.7%	-10.0%	?	11.6µM*	37.6
CCc1nccn1S(=O)(=O)c1ccccc1[N+](=O)[O-]	6.1%	2.2%	4.6%	2.6%	5.4
CC1(C)C([N+](=O)[O-])C(c2ccccc2O)NC(c2ccccc2O)C1[N+](=O)[O-] (stereo unspecified)	-9.0%	-19.4%	-18.8%	?	-5.8
CC(C)n1c(=O)c2ccccc2n1C(=O)c1ccccc1	9.6%	-1.8%	?	?	0.0
c1coc(CNc2c3c(nc4ccccc24)CCC3)c1	-13.4%	-6.6%	16.4µM*	23.1µM*	-74.3*
Cc1cc(C)c(N(C(=O)Cn2nnc3ccccc32)C(C(=O)NC(C)(C)C)c2ccsc2)c(C)c1 (stereo unspecified)	-23.7%	5.7%	16.4µM*	?	11.6
O=C(Nc1nc2ccccc2[nH]1)C1CCC1	?	?	?	23.1µM*	-16.4
CCN(CC(=O)Nc1ccc(NC(C)=O)cc1)C(=O)c1cccc(S(=O)(=O)N2CCc3ccccc3C2)c1	-13.1%	-10.7%	-13.4%	-20.4%	-11.2
CS(=O)(=O)N(Cc1ccccc1)c1ccccc1C(=O)O	22.3%	26.9%	6.2%	2.3%	2.6
CCOC(=O)CC1(C)N(S(=O)(=O)c2ccc(C)cc2)c2ccccc2N1S(=O)(=O)c1ccc(C)cc1	20.0%	19.0%	?	14.6µM*	1.8
N#C/C(=N\O)c1nc2ccccc2s1	-2.9%	7.0%	3.1%	-0.3%	54.8
SMILES	HT1080 IDH1KD tx	HT1080NT lethal	DT40 TDP1 CPT	TDP1 cell noCPT	IL1B secr inh
COc1ccc(-c2cc3nc(C4CCN(C(=O)OC(C)(C)C)CC4)c(C(=O)Nc4cc(Cl)cc(Cl)c4)cn3n2)cc1	/	/	-35.2%	?	/
Clc1cccc(CN2CCc3c([nH]c4ccccc34)C2)c1	?	?	?	?	-98.3*
COC(=O)c1c(C)[nH]c(C)c1-c1ccccc1Cl	-9.4%	-1.8%	?	?	1.5
CN(C)CCCN(C(=O)c1ccc(S(=O)(=O)N(C)C2CCCCC2)cc1)c1nc2ccc(Br)cc2s1	?	?	?	?	-83.2*
CN(Cc1cnn(-c2ccccc2)c1)C(=O)c1cccc(S(=O)(=O)Nc2ccccc2F)c1	2.2%	0.3%	-23.3%	?	19.7
CCCC#Cc1ccc2c(c1)O[C@H](CN(C)C(=O)CC1CC1)[C@H](C)CN([C@@H](C)CO)S2(=O)=O	-4.8%	-14.2%	?	18.4µM*	-14.4
c1ccc(-c2csc(Nc3ccc4c(c3)OCCO4)n2)cc1	1.2%	-2.1%	14.6µM*	?	-0.5
CCCCN(CCCC)CC(O)CN(c1cc([N+](=O)[O-])ccc1OC)S(=O)(=O)c1ccccc1 (stereo unspecified)	?	?	?	14.6µM*	/
O=C(CC(C(=O)O)P(=O)(c1ccccc1)c1ccccc1)c1ccccc1 (stereo unspecified)	12.9%	2.5%	-18.9%	-0.4%	-50.2*
CCCC1O[C@@H]2C[C@H]3[C@@H]4CCC5=CC(=O)C=C[C@]5(C)[C@H]4[C@@H](O)C[C@]3(C)[C@]2(C(=O)CO)O1 (stereo partly specified)	8.8%	-3.4%	-2.7%	?	-65.0*
COC(=O)c1cc(-c2cc(OC)ccc2OC)nc2c1c(=O)n(C)c(=O)n2Cc1ccccc1	8.8%	11.2%	16.4µM*	18.4µM*	12.8
Cc1nc2ccccn2c1C(=O)N/N=C/c1ccccc1	-1.6%	-1.4%	16.3%	7.8%	1.2
COc1ccc(NC(=O)N2CCN(c3ccc([N+](=O)[O-])cc3)CC2)cc1	12.9%	14.9%	2.31µM*	2.31µM*	1.6
O=C(COC(=O)c1ccncc1)Nc1cccc2ccccc12	4.5%	0.9%	-3.9%	-14.8%	10.5
CCN(CC)CCOc1c(Br)ccc2c1sc1nc3n(c(=O)c12)CCC3	?	?	?	20.6µM*	-63.8*
CCN(CC)S(=O)(=O)c1ccc(NC2c3ccccc3C(=O)N2Cc2ccco2)cc1 (stereo unspecified)	-3.7%	-10.6%	20.6µM*	11.6µM*	-23.7
CCOc1ccc(CN(C(=O)c2nc(SC)ncc2Cl)C2CCS(=O)(=O)C2)cc1 (stereo unspecified)	/	/	-24.9%	16.4µM*	/
CCc1cccc(NC(=O)c2cc(S(=O)(=O)N3CCCCC3)ccc2N2CCOCC2)c1	-8.6%	-6.8%	20.6µM*	16.4µM*	?
COc1cccc(C(=O)N2N=C(c3ccccc3)CC2(O)C(F)(F)F)c1 (stereo unspecified)	2.6%	8.6%	3.2%	?	-1.9

From PubChem BioAssay
